Compound activity as filed in PubChem.
hcDAF-12 act – H. contortus DAF-12 activation, primary screen; actives 1.4% (n = 370,000); HEK293 hcDAF-12 lit1-tk-luc reporter, luminescence; 0% DMSO, 100% Δ7-dafachronic acid; AID 652067; activation, % at 6.8 µM;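 active means activation above the mean of all tested compounds plus 3 SD, cut at about 5.5% in these data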;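 further: 100% = response to 3 µM Δ7-dafachronic acid high control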
DAX1 inh-1 – inhibits human nuclear receptor DAX1. inhibition, % at 6.75 µM. P51843. HEK293 Gal4-DAX1 luciferase reporter, luminescence. actives 0.99% (n = 340,000);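 active means inhibition above the mean over all tested compounds plus 3 SD, cut at about 4.2% in these data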;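 further: 0% = DAX1-transfected cells with DMSO and 100% = empty-vector control cells with DMSO; inhibition shows as a rise in luminescence from relieved DAX1 repression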
DAX1 inh-2 – blocks DAX1 repression of SF-1 activated StAR promoter; HEK293T StAR-luciferase reporter, SF-1/DAX-1 repression relief; AID 652010; inhibition, % at 6.8 µM; actives 1.1% (n = 370,000);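 active means inhibition above the mean over all tested compounds plus 3 SD, cut at about 3.6% in these data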;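 further: 0% = DAX-1 cells with DMSO and 100% = cells lacking DAX-1 with DMSO; higher inhibition means more luminescence from relief of DAX-1 repression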
hgDAF-12 ag – agonists of H. glycines DAF-12 nuclear receptor; HEK293 GAL4-hgDAF12 UAS-luciferase reporter, agonist luminescence; normalized to butyrate control; activation, % at 6.8 µM; actives 1.8% (n = 370,000); AID 687014;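 active means activation above a cutoff set at the mean of all screened compounds plus 3 SD, cut at about 10% in these data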;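 further: 0% = DMSO wells and 100% = sodium butyrate wells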
ssDAF-12 act – activates DAF-12 receptor from parasite S. stercoralis | HEK293 ssDAF-12/GRIP1 lit1-tk-luc reporter, luminescence; % of 3 µM dafachronic acid response | activation, % at 6.8 µM | actives 1% (n = 370,000) | AID 652126;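 active means activation above the mean over all tested compounds plus 3 SD, cut at about 0.9% in these data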;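 further: 0% = DMSO-only wells and 100% = 3 µM delta7-dafachronic acid wells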
LXRb hcDAF ctr – LXR-beta agonism as hcDAF-12 counter-screen; shares compounds with hcDAF-12 act; HEK293 Gal4-LXR tk-luc reporter, luminescence, 24 h; normalized: DMSO 0%, positive control 100%; activation, % at 6.8 µM; 3,400 tested, under 10 active;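 active means mean percent activation of the reporter above a cutoff set as the average over tested compounds plus their standard deviation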
Target sequence (P55055 whole entry, looked up, the tested form may be a part): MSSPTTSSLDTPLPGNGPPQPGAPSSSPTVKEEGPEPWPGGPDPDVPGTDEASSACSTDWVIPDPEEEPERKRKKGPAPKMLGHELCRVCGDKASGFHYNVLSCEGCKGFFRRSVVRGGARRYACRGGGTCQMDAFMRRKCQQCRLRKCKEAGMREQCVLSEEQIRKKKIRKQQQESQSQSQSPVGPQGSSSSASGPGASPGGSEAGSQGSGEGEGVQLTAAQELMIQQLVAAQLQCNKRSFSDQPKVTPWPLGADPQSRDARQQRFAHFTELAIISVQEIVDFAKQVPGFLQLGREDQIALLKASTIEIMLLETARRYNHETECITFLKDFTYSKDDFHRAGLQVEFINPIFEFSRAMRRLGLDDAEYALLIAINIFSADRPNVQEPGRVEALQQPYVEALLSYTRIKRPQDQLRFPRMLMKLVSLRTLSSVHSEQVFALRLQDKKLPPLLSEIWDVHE
hcDAF12 conf – confirmation of H. contortus DAF-12 agonists; shares compounds with hcDAF-12 act; HEK293 hcDAF-12 lit1-tk-luc reporter, luminescence; % of Δ7-dafachronic acid response; activation, % at 6.8 µM; actives 61% (n = 3,400); AID 743032;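 active means mean activation across triplicate tests above the threshold derived from the earlier primary screen, cut at about 5.5% in these data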;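 further: 0% = DMSO only wells and 100% = 3 µM Δ7-dafachronic acid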
The depositor's hits bear a star; . = no result given. An excerpt weighted towards active compounds, which were near 4.1% of everything screened.

SMILES	hcDAF-12 act	DAX1 inh-1	DAX1 inh-2	hgDAF-12 ag	ssDAF-12 act	LXRb hcDAF ctr	hcDAF12 conf
CC(C)(C)NC(=O)CSc1nc(-c2ccc(F)cc2)cs1	7.2*	3	3	12*	-1	1	5
O=C(Nc1ccccc1)Nc1cccc2nsnc12	8.9*	2	3	9	2.3*	1	12*
CCn1c(SCc2ccccc2Cl)nnc1-c1ccccc1OC	-3	.	-1	-2	-1	.	.
CCn1nccc1C(=O)Nc1nccs1	3	1	0	2	-1	.	.
Cc1ccccc1N1CCN(C(=O)CCn2nnc3ccccc32)CC1	8.5*	.	3	13*	0	1	6.4*
CN(C)c1ccc(C2Nc3cccc4cccc(c34)N2)cc1	8.4*	-1	1	4	1.6*	0	8.3*
c1ccc2nc(-c3nc4ccccc4[nH]3)ccc2c1	21*	-4	1	13*	1.1*	2	21*
Cc1ccccc1NC(=O)/C(C#N)=C\c1ccsc1	7.4*	1	0	7	-1	0	6.9*
COc1ccc(NC(=O)c2cccc3c(Br)cccc23)cc1	1	-2	0	2	0	.	.
C=CCN(CC#Cc1ccccc1)Cc1ccc(OC)cc1OC	-1	.	-2	1	-1	.	.
O=C(C1CCCN1S(=O)(=O)c1ccccc1[N+](=O)[O-])N1CCc2ccccc2C1 (stereo unspecified)	0	.	0	1	-1	.	.
C[C@@H]1C=CCCO[C@]12C(=O)N(CC1CC1)c1cccc(Br)c12	1	.	1	0	-2	.	.
CCCCCCCCN1CCS(=O)(=O)N(Cc2ccc(C(F)(F)F)cc2)C(C(=O)OC)C1 (stereo unspecified)	-2	.	-1	-1	-1	.	.
CC(C)CNC(=O)C1CCN(Cc2ccc(OCc3ccccc3)cc2)CC1	7.1*	0	0	8	0	1	3
O=c1[nH]c2ccccc2nc1-c1cccs1	2	0	1	4	0	.	.
CCCc1nc2c(C)cc(Br)cn2c1Cc1ccccc1	11*	.	1	7	1.0*	1	7.4*
CCOC(=O)[C@@H]1CSCCS(=O)(=O)N1Cc1ccc(C(F)(F)F)cc1	-1	.	0	-2	-1	.	.
O=C(N1CCOCC1)N1CC[C@H]2[C@H](CCCN2Cc2cc(F)cc(F)c2)C1	-1	.	0	2	-2	.	.
Cc1cccc(NC(=S)N2CCN(c3ccccc3)CC2)c1	-2	.	0	-1	-2	.	.
Cc1cc(C)c(NC(=O)c2ccc3nccnc3c2)c(C)c1	-1	-1	-1	-1	-1	.	.
CC(=O)c1ccc(N2Cc3ccccc3C2=NC(=O)c2cccs2)cc1	6.6*	0	4	12*	0	0	4
Cc1cnc(NC(=O)Nc2ccc(OCc3ccccc3)cc2)c(Br)c1	7.3*	0	0	6	0	0	2
Cc1oc(-c2ccc(-c3ccccc3)cc2)nc1CN(CCO)C(C)C	7.2*	-2	2	14*	1.6*	2	17*
CC(C)N1CCc2c(sc(NC(=O)C(F)(F)F)c2-c2nc3ccccc3s2)C1	-1	.	.	9	0	.	.
S=C(Nc1ccc(Br)cc1)N1CCCC1	7.4*	1	0	1	-2	0	2
SMILES	hcDAF-12 act	DAX1 inh-1	DAX1 inh-2	hgDAF-12 ag	ssDAF-12 act	LXRb hcDAF ctr	hcDAF12 conf
COc1cccc(/C=N/Nc2nnc3c(n2)[nH]c2ccccc23)c1OC	7.1*	1	0	1	-1	0	4
O=C1NC(=O)C2(N1)C(=O)c1cccc3cccc2c13 (stereo unspecified)	2	2	0	3	0	.	.
COc1ccc(OCc2cc(C(=O)N3CCCC(O)C3)no2)c2ccccc12 (stereo unspecified)	7.0*	3	3	11*	1.2*	1	9.2*
Cc1ccc2nc(N3C(=O)C(O)=C(C(=O)c4ccc(C)o4)C3c3ccco3)sc2c1 (stereo unspecified)	8.1*	0	4.1*	11*	1	0	3
CC(=O)NCCC(=O)N1CCc2c([nH]c3ccccc23)C1c1cccc(C)c1 (stereo unspecified)	7.1*	1	0	9	0	0	7.6*
C=CCN1C(=O)[C@@H](CC(=O)N2CCC(c3ccccc3)CC2)[C@]2(C(=O)OC)CCCCC=C12	-1	.	0	-1	-1	.	.
CC(=O)Nc1sc2c(c1-c1nc3ccccc3s1)CNC2	16*	.	.	2	1.6*	0	9.8*
CCOC(=O)C1CCN(C(=O)C(C)(C)NC(=O)Nc2ccc(N(C)C)cc2)CC1	0	.	.	-2	-2	.	.
COc1cccc(NC(=O)n2ccc3ccc(-c4ccc5cc[nH]c5c4)cc32)c1	-1	.	-2	1	-1	.	.
Cn1c(=N)n(CC(=O)c2ccc(Br)cc2)c2ccccc21	23*	4.9*	2	17*	4.4*	3	29*
COc1cccc2cc(C(=O)Nc3ccccc3C)/c(=N/O)oc12	9.2*	2	1	8	1	0	6.3*
CN1/C(=C/C(=O)c2cccs2)Sc2ccccc21	22*	1	4.4*	18*	4.5*	2	24*
COc1ccc(C(C)c2cc3c(cc2OCC(=O)O)OCO3)cc1 (stereo unspecified)	0	.	0	-2	-1	.	.
O=C(Nc1ccc(F)cc1)Nc1ccc(Oc2ncnc3cc(Cl)ccc23)nc1	0	1	0	-1	-1	.	.
COc1ccc(Nc2nc(N)nc(CSc3nnc(N)s3)n2)cc1	2	1	1	4	0	.	.
COc1ccc(Nc2nccc3c2ncn3C)cc1	6.6*	1	3	11*	0	1	5
O=S1(=O)c2ccc(N3CC[C@@H](O)C3)cc2O[C@@H]2CCN1C2	-2	.	-1	0	-1	.	.
Cc1c(C(=O)Nc2cccnc2Cl)oc2ccccc12	6.7*	2	1	9	1	1	6.8*
Oc1cccc(Nc2nc(O)c(/C=C3\C=Nc4ccccc43)s2)c1	6.8*	-1	1	10	0	0	7.0*
CSc1nnc2sc3cc(C)ccc3n12	9.6*	1	-1	7	0	0	5
Cc1cc(C)n2nc(C(=O)Nc3ccc4c(c3)OCO4)nc2n1	0	0	2	2	-1	.	.
Cc1cc(Br)cn2c(Cc3ccccc3)c(-c3cccc(Cl)c3)nc12	7.0*	.	-1	3	0	0	2
